# Results from the supplement of paper PMC10849652.
# The full data set covers some 7,900 targets. This sample favours those with a hit. About 0.6% of all pairs of compound and target were hits. Unmarked numbers belong to inactive results.
# Compound: C#Cc1cccc(Nc2ncnc3cc(OCCOC)c(OCCOC)cc23)c1 [erlotinib]
# Assay: log2 fold change, soluble protein after heating vs DMSO (PISA); higher = thermal stabilisation; K562 cells, 10 uM, 30 min; active = over 0.2 and 3.5 SD of the protein, either way, in both replicates (recomputed)
# How it was run: (§1)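 For each measurement, 10 μM compound was applied for 30 min to K562 cells at 2×10^6 cells/mL. Aliquots were heated for 3 min across 48°C-58°C, pooled, and extracted in PBS with 0.5% NP-40 at 4°C; the supernatant after 21,000xg for 90 min was soluble protein. This was quantified by TMTpro 16plex LC-MS/MS with channel sums equalised, and thermal stability was reported relative to control samples from duplicates, on a log2 fold-change scale.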
# UniProt Q8N9F7, sequence (Q8N9F7 whole entry, looked up): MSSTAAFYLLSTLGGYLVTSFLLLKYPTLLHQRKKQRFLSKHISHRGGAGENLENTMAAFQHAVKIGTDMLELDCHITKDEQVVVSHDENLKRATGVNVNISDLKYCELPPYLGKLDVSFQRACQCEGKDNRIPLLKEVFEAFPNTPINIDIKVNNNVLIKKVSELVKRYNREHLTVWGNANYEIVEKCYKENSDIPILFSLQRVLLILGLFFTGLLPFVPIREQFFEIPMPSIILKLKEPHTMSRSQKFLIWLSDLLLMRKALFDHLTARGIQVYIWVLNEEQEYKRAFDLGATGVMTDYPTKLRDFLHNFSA
# UniProt P04035, sequence (P04035 whole entry, looked up): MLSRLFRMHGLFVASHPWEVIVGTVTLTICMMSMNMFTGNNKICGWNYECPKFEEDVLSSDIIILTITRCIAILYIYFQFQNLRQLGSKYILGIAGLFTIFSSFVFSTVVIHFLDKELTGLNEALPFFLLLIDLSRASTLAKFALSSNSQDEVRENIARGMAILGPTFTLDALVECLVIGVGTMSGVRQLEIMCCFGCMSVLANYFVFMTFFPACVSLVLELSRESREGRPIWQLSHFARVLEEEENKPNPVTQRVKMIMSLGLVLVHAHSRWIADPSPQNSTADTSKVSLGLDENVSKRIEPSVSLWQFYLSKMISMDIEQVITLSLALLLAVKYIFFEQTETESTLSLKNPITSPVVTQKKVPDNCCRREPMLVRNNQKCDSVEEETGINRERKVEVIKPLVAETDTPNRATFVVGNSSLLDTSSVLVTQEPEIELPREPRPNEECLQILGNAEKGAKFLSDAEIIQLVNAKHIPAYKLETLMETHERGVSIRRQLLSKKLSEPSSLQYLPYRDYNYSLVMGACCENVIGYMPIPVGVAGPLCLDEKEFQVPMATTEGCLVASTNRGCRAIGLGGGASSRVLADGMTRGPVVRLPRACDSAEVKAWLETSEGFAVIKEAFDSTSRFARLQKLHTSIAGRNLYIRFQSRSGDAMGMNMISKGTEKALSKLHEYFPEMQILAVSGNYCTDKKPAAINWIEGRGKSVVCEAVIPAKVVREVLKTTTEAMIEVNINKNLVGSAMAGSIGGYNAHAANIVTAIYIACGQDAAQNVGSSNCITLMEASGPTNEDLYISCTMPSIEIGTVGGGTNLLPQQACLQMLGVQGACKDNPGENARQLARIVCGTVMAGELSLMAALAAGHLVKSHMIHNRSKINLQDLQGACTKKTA
# UniProt P22830, sequence (P22830 whole entry, looked up): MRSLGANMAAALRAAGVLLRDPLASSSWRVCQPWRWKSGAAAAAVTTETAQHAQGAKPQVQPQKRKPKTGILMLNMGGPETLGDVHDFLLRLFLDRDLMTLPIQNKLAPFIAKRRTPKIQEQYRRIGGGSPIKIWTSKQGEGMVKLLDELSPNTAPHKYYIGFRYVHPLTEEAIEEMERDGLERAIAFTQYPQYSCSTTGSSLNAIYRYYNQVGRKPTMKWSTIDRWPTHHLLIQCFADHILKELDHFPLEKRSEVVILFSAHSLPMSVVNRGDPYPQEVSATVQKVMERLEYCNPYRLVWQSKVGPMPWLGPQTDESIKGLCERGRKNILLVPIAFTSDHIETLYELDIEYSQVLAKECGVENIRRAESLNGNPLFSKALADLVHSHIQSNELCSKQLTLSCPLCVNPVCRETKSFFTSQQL
# UniProt Q9H0R8, sequence (Q9H0R8 whole entry, looked up): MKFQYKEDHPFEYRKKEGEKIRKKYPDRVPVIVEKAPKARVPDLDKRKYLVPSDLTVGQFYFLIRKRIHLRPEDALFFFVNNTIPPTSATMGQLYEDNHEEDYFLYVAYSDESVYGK
# UniProt P15104, sequence (P15104 whole entry, looked up): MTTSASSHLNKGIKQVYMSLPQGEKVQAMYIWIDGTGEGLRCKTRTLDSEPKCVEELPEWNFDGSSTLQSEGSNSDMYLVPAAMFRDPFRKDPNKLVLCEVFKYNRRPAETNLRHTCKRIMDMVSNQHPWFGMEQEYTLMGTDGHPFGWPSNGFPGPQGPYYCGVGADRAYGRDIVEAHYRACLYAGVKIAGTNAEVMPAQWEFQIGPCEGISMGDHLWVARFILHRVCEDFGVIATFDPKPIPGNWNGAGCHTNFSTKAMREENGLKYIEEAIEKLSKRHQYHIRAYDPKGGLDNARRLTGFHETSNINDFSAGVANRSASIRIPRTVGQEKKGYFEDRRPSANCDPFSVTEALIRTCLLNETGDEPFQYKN
# UniProt P48507, sequence (P48507 whole entry, looked up): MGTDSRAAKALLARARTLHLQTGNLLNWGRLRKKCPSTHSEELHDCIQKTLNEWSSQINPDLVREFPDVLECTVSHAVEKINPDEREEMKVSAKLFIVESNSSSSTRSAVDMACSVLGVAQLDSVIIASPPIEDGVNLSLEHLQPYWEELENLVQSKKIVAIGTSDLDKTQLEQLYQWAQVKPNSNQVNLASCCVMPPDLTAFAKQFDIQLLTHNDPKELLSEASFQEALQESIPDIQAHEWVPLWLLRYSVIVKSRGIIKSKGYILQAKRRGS
# UniProt Q5JWF2, sequence (Q5JWF2 whole entry, looked up): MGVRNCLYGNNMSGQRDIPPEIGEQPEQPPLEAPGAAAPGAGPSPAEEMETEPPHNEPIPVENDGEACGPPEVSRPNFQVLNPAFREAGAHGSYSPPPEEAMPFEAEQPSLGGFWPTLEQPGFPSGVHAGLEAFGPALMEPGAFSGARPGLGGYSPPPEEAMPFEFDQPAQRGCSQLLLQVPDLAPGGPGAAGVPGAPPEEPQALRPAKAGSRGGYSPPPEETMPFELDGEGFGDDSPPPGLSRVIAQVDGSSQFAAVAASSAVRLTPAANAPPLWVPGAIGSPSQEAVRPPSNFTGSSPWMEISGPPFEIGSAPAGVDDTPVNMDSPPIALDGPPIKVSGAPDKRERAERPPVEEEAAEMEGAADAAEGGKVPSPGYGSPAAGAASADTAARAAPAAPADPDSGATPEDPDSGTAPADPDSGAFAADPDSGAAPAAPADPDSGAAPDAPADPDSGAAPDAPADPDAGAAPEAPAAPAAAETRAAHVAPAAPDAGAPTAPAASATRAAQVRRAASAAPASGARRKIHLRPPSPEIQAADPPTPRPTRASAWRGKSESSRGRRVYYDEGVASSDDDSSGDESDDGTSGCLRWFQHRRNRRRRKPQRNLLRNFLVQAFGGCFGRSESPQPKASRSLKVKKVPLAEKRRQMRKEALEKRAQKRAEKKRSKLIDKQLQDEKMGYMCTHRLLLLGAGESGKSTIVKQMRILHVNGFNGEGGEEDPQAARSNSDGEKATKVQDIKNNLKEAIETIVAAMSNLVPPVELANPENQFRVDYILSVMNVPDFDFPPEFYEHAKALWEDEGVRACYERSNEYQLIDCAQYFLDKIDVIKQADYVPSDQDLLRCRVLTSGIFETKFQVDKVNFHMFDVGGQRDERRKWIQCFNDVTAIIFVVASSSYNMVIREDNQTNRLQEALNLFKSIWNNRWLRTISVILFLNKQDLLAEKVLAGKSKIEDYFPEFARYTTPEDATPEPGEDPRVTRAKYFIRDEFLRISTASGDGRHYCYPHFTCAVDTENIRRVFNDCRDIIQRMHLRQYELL
# UniProt P85037, sequence (P85037 whole entry, looked up): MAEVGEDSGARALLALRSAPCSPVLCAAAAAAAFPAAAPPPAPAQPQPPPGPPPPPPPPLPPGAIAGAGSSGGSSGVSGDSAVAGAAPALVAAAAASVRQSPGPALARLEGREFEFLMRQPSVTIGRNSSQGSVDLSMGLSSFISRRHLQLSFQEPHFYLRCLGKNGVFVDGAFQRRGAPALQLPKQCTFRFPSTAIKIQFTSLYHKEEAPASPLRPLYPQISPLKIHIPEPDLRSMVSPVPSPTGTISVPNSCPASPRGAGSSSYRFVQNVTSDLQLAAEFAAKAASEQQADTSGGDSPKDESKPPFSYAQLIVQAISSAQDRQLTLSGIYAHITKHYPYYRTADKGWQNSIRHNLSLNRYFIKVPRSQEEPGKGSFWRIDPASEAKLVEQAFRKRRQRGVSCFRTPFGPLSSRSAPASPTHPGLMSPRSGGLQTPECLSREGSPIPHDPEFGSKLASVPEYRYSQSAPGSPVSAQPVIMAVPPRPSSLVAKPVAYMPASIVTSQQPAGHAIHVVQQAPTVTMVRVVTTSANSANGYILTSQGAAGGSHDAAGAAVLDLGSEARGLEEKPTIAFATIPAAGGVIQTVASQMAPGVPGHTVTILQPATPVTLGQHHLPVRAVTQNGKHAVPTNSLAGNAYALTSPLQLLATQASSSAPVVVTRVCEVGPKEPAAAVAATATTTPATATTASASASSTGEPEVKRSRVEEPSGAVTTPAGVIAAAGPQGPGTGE
# UniProt P22087, sequence (P22087 whole entry, looked up): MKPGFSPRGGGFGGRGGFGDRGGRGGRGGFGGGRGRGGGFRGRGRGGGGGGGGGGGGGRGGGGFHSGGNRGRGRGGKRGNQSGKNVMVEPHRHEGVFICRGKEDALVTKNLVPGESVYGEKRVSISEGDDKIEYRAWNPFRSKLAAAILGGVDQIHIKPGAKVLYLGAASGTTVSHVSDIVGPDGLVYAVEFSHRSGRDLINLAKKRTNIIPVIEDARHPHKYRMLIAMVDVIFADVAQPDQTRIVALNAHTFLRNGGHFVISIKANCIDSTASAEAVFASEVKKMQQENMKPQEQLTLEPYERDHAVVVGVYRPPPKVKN
# UniProt P29083, sequence (P29083 whole entry, looked up): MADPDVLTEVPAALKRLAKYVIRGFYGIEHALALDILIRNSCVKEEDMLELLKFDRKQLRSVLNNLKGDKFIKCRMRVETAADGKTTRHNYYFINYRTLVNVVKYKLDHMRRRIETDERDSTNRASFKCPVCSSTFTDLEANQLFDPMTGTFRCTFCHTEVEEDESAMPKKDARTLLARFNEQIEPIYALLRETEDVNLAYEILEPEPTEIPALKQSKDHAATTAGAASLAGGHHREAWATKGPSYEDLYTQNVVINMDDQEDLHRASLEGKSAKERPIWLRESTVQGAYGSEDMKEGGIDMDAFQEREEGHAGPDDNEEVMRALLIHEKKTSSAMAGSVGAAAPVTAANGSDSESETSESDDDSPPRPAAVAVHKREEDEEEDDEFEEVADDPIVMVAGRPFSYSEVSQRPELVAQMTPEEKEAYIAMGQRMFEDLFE
row,Target,log2 fold change
1,GSK3B isoform 2 (UniProt P49841),-0.024
2,GDI1 (UniProt P31150),-0.009
3,HMGCR isoform 3 (UniProt P04035),-0.089
4,FBL (UniProt P22087),0.06
5,HMG20A (UniProt Q9NP66),-0.005
6,HDAC2 (UniProt Q92769),0.757 (active)
7,GCLM (UniProt P48507),-0.054
8,H1FX (UniProt Q92522),-0.285
9,HMGN1 (UniProt P05114),-0.069
10,GDPD1 (UniProt Q8N9F7),0.077
11,IFT74 (UniProt Q96LB3),0.248
12,GLCCI1 (UniProt Q86VQ1),0.027
13,GSTP1 (UniProt P09211),0.021
14,HNRNPF (UniProt P52597),0.02
15,HSPA8 (UniProt E9PK54),-0.008
16,GNPAT (UniProt O15228),0.067
17,GTF2E1 (UniProt P29083),0.067
18,H2AFX (UniProt P16104),0.05

row,Target,log2 fold change
1,FOXK1 (UniProt P85037),0.113
2,GABARAPL1 isoform 2 (UniProt Q9H0R8),0.071
3,HOOK3 (UniProt Q86VS8),0.04
4,FECH isoform 2 (UniProt P22830),0.191
5,HPCAL1 (UniProt P37235),0.011
6,GOLPH3 (UniProt Q9H4A6),0.008
7,HIST2H2BF isoform 2 (UniProt Q5QNW6),0.013
8,HDAC7 isoform 5 (UniProt Q8WUI4),0.025
9,HEXA (UniProt P06865),0.012
10,HDAC6 (UniProt Q9UBN7),0.43 (active)
11,IFRD2 isoform 2 (UniProt Q12894),0.204
12,GSTT1 (UniProt P30711),0.037
13,H2AZ1 (UniProt P0C0S5),-0.025
14,HSD17B12 (UniProt Q53GQ0),0.004
15,GNAS (UniProt Q5JWF2),0.001
16,GLA (UniProt P06280),0.016
17,GLUL (UniProt P15104),-0.058

# Compound: C/C(=N\NC(=O)C1=CC(=CC=C1)S(=O)(=O)N2CCOCC2)/C3=C(C=CC(=C3)Cl)O
# Assay: as above
# How it was run: as §1
row,Target,log2 fold change
1,GSK3B isoform 2 (UniProt P49841),-0.051
2,GDI1 (UniProt P31150),0.025
3,HMGCR isoform 3 (UniProt P04035),0.025
4,FBL (UniProt P22087),-0.153
5,HMG20A (UniProt Q9NP66),0.125
6,HDAC2 (UniProt Q92769),0.013
7,GCLM (UniProt P48507),0.199
8,H1FX (UniProt Q92522),-0.189
9,HMGN1 (UniProt P05114),-0.114
10,GDPD1 (UniProt Q8N9F7),0.024
11,IFT74 (UniProt Q96LB3),-0.95 (active)
12,GLCCI1 (UniProt Q86VQ1),-0.101
13,GSTP1 (UniProt P09211),0.038
14,HNRNPF (UniProt P52597),0.126
15,HSPA8 (UniProt E9PK54),0
16,GNPAT (UniProt O15228),0.112
17,GTF2E1 (UniProt P29083),0.145
18,H2AFX (UniProt P16104),-0.243

row,Target,log2 fold change
1,FOXK1 (UniProt P85037),0
2,GABARAPL1 isoform 2 (UniProt Q9H0R8),-0.012
3,HOOK3 (UniProt Q86VS8),0.039
4,FECH isoform 2 (UniProt P22830),-0.179
5,HPCAL1 (UniProt P37235),0.048
6,GOLPH3 (UniProt Q9H4A6),0.073
7,HIST2H2BF isoform 2 (UniProt Q5QNW6),-0.161
8,HDAC7 isoform 5 (UniProt Q8WUI4),0.057
9,HEXA (UniProt P06865),-0.012
10,HDAC6 (UniProt Q9UBN7),0.033
11,IFRD2 isoform 2 (UniProt Q12894),-0.109
12,GSTT1 (UniProt P30711),-0.007
13,H2AZ1 (UniProt P0C0S5),-0.13
14,HSD17B12 (UniProt Q53GQ0),0.067
15,GNAS (UniProt Q5JWF2),0.042
16,GLA (UniProt P06280),0.019
17,GLUL (UniProt P15104),0.016
